Assay outcomes as filed in PubChem.
Compounds with a hit are over-represented: about 3.2% of the library has one in this group of screens.
DAGLB inh: DAGLB lipase inhibitors, primary screen, biochemical, fluorescence, HTS; Diacylglycerol lipase-beta (Homo sapiens), Q8NCG7; HEK293T DAGLB membrane lysate, EnzChek fluorogenic substrate; inhibition, % at 5.17 µM; 0.059% of 340,000 active; in the data active means inhibition above about 34%;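 further: 0% = enzyme with vehicle and 100% = wells lacking enzyme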
Target sequence (Q8NCG7 whole entry, looked up): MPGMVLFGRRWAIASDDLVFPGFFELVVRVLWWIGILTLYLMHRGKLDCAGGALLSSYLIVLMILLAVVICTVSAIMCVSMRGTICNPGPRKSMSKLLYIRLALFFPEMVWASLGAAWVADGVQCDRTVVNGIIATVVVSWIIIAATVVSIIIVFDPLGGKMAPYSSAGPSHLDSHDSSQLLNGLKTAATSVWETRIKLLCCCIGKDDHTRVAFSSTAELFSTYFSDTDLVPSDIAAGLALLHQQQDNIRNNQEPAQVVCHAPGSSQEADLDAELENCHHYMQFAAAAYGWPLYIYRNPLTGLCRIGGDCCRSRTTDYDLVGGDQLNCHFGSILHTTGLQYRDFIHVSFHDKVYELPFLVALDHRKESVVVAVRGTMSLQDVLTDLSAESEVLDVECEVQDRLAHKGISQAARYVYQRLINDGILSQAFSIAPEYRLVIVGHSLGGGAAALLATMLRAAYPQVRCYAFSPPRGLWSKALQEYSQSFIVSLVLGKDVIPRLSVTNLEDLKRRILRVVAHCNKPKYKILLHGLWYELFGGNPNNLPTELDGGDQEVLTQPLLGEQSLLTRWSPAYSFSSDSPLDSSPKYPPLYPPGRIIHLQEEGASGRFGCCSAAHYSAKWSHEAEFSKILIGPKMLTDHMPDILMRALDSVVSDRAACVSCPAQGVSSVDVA
DSG3 Ab inh: inhibitors of pemphigus antibody binding to DSG3, primary screen, biochemical, bead-based, flow cytometry, scFv-GFP; AID 588358, 2011; 0.48% of 310,000 active; DSG3-coupled beads, scFv-anti-DSG3-GFP binding; hits give low values; Desmoglein-3 (Homo sapiens), P32926; binding (percent of control), % at 10 µM;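 active means binding more than 3 SD below its plate's average and above zero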;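 further: hits lower antibody fragment binding to DSG3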
MsrA inhibitor: bovine MsrA enzyme inhibitors, primary screen, biochemical, absorbance, HTS; Methionine sulfoxide reductase A (Bos taurus); purified bovine MsrA, absorbance read-out; inhibition, % at 15.5 µM; 0.75% of 360,000 active; AID 651718, 2012; in the data active means inhibition above about 4.5%;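 further: 0% = vehicle wells with enzyme and 100% = reference inhibitor wells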
rCAG RNA binder: binders of r(CAG) RNA repeats, primary screen, biochemical, fluorescence | r(CAG) RNA repeat, TO-PRO-1 dye displacement fluorescence | inhibition, % at 3 µM | 1.3% of 370,000 active;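 active means inhibition above the plate cutoff, the mean of all test compounds on that plate plus 3 SD, cut at about 35% in these data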;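 further: 0% = DMSO alone and 100% = 100 µM mitoxantrone as full dye displacement; higher means more dye released from RNA so lower well fluorescence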
MsrA act: bovine MsrA enzyme activators, primary screen, biochemical, absorbance, HTS. AID 602163, 2012. 0.3% of 360,000 active. activation, % at 10.6 µM. purified bovine MsrA, absorbance read-out. Methionine sulfoxide reductase A (Bos taurus); in the data active means activation above about 7.5%;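 further: 0% = vehicle and 100% = reference activator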
NadD inh: inhibitors of S. aureus NadD, primary screen, biochemical, colorimetric, uHTS. inhibition, % at 20 µM. AID 602399, 2012. 0.78% of 360,000 active. Nicotinate-nucleotide adenylyltransferase NadD (Staphylococcus aureus N315). purified NadD enzyme, colorimetric absorbance read-out; in the data active means inhibition above about 26%
NadD conf: inhibitors of S. aureus NadD, confirmation, biochemical, colorimetric, single concentration | shares compounds with NadD inh | purified S. aureus NadD, colorimetric enzyme assay | inhibition, % at 20 µM | 13% of 2,000 active; in the data active means inhibition mostly above about 42%, no sharp cut-off; inactive means mostly below about 42%
rCAG bind conf: small molecules binding CAG repeat RNA – biochemical, fluorescence, confirmation; shares compounds with rCAG RNA binder; r(CAG) RNA repeat, TO-PRO-1 dye displacement fluorescence; inhibition, % at 3 µM; 70% of 4,300 active; AID 652065, 2013;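 active means inhibition above a per-plate cutoff, the mean inhibition of sample wells plus 3 SD, cut at about 35% in these data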;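 further: loss of TO-PRO-1 fluorescence as compound displaces dye from 1x1 AA loop RNA; 0% = DMSO only wells and 100% = 100 µM mitoxantrone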
DNA CAG counter: displacement of TO-PRO-1 from CAG DNA duplex, counter-screen for rCAG RNA repeat binder project, biochemical, fluorescence, TO-PRO-1 dye, d(CAG) DNA oligo; shares compounds with rCAG RNA binder; d(CAG) DNA oligo TO-PRO-1 dye displacement; inhibition, % at 3 µM; 94% of 4,300 active;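 active means inhibition above its plate's cutoff, the mean test-well inhibition plus 3 SD, cut at about 4.8% in these data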;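 further: 0% = DNA dye mix with DMSO and 100% = 100 µM mitoxantrone; hits displace the dye from DNA and so lower well fluorescence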
dCAG dye DR: inhibitors of DNA CAG/GTC TO-PRO-1 complex, dose response, counter-screen for rCAG RNA repeat binder project, biochemical, fluorescence, TO-PRO-1 dye; DNA CAG/GTC duplex TO-PRO-1 dye displacement fluorescence; shares compounds with rCAG RNA binder; IC50, µM; 20% of 250 active; in the data active means IC50 below about 10 µM
Active calls of the source: *; / = not tested or not shown.

SMILES	DAGLB inh	DSG3 Ab inh	MsrA inhibitor	rCAG RNA binder	MsrA act	NadD inh	NadD conf	rCAG bind conf	DNA CAG counter	others
Cc1ccc(S(=O)(=O)N(C)C)cc1NC(=O)C1CCCC1	0.1	114.9	0.1	3.7	-5.8	6.8	/	/	/
CCCOc1ccc(C(=O)N/N=C/c2ccc(-c3ccc(S(=O)(=O)Nc4ncccn4)cc3)o2)cc1	6.3	/	4.2	54.4*	-0.8	32.2*	49.1*	60.5*	23.6*
Cn1c(=O)c2[nH]c(NN=Cc3ccc(F)cc3)nc2n(C)c1=O	1.7	93.7	-0.2	3.4	1.3	-2.1	/	/	/
C=CCSC1=N/C(=C\c2sccc2C)C(=O)S1	-7.2	97.7	1.3	8.9	-11.1	13.8	/	/	/
O=C(O)CSc1c2c(nc3cc(C(=O)Nc4cccc(C(F)(F)F)c4)ccc13)CCC2	7.8	/	1.8	71.7*	-2.0	34.2*	31.0	57.3*	20.6*
CCCCCCC(=O)Nc1nc(C)c(-c2csc(Nc3cc(Cl)ccc3C)n2)s1	1.8	96.5	0.2	38.5*	-4.1	39.0*	11.8	20.4	11.1*
COc1cccc(-c2cnc(C(O)c3ccc(CN4CCCC4)cc3)[nH]2)c1 (stereo not drawn)	/	/	-0.9	4.5	-6.1	0.3	/	/	/
CCOC(=O)c1sc(=S)n(-c2ccc(OC)cc2)c1C	/	95.9	2.6	-10.1	-5.2	-2.8	/	/	/
O=C(CN1c2ccccc2Sc2ccccc21)NNC(=S)Nc1ccc(Cl)cc1Cl	14.8	104.6	0.7	64.2*	3.5	36.8*	51.0*	60.0*	34.2*
Cc1ccc(C)c(NC(=O)c2ccc(CS(=O)(=O)Cc3ccccc3C)o2)c1	/	/	/	2.4	/	/	/	/	/
Nc1scc2c(C(=O)N/N=C/c3ccc(Cl)cc3)nn(-c3ccccc3)c(=O)c12	6.6	97.2	0.2	40.5*	3.5	39.6*	14.5	25.4	15.6*
CCOC(=O)c1sc2nc(-c3ccco3)c3c(c2c1N)CC(C)(C)OC3	9.5	93.4	0.5	51.3*	-3.5	31.6*	10.3	34.6*	14.5*
CCOC(=O)c1ccc(N2C(=O)Cc3ccccc3C2=O)cc1	1.5	112.5	-0.5	22.0	-3.7	3.9	/	/	/
Fc1cccc(Nc2nc(N3CCOCC3)nc(N3CCOCC3)n2)c1	-4.6	94.2	0.1	-7.7	-8.3	-2.3	/	/	/
Cc1ccc(NC(=O)c2cc3c(s2)CCCC3)cc1S(=O)(=O)Nc1ccccc1Cl	-5.5	102.3	1.2	47.4*	-9.1	29.6*	14.2	38.3*	12.7*
O=C(Nc1ccc(S(=O)(=O)Nc2nccs2)cc1)/C(=C/c1ccccc1Cl)NC(=O)c1ccccc1	4.0	124.2	1.2	77.9*	-4.5	39.2*	55.7*	67.7*	34.6*
Cc1cc(C)cc(-n2c3ccc(NC(=S)NC4CCCCC4)cc3c(=O)n2C)c1	/	/	0.7	5.8	-0.3	12.8	/	/	/
O=C(Nc1ccc(S(=O)(=O)Nc2nccs2)cc1)c1ccc(N2C(=O)c3ccccc3C2=O)cc1	4.1	97.2	-0.3	44.9*	0.8	61.6*	40.0	56.0*	24.2*
